# Most compounds without a hit are left out; they make up all but 2.7% or so of the library.
# ATXN2 expr inh: inhibitors of ATXN2 expression | HEK-293 ATXN2-luciferase reporter, luminescence, 24 h | Potency, µM (titrated, usually from 57 µM), without a hit: at the highest dose activity change, negative = inhibition, hits mostly inhibitors | hit rate 0.72% among 360,000; note: % is set by controls: 0 for no effect and ±100 for the full control effect; nearly all actives have a fitted effect of over 55% in size
#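 ATXN2-luciferase reporter cells (luciferase flanked by upstream and downstream ATXN2 gene portions) were treated 24 h at 37 °C with compounds at up to 57 uM. SteadyGlo luminescence gave expression; GF-AFC fluorescence gave viability.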
# HepG2 viability: kills HepG2 cells in TGF-b inhibitor counter-screen. Potency, µM (highest dose often 46.1 µM), for inactives: at the highest dose activity change, negative = cytotoxicity, hits mostly cytotoxic. HepG2 CAGA-GFP viability, ATP luminescence, 18 h. hit rate 0.76% among 410,000
#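 HepG2 CAGA-GFP cells (1000/well, DMEM with 1% FBS) received compound, then TGF-beta at 500 pg/mL final, and were incubated 18 hours at 37 degrees C. Viability was read by CellTiter-Glo luminescence. Media-only wells were set as complete cell-killing and DMSO as no toxicity.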
# TGFb inhibitor: blocks TGF-b signaling. HepG2 CAGA-GFP TGF-b/SMAD3 reporter, GFP fluorescence, 18 h; TGF-beta stimulated, 500 pg/mL final. Potency, µM (series often up to 46.1 µM), for inactives: at the top dose activity, negative = inhibition, usual class: inhibitors. hit rate 1.2% among 410,000. AID 588855; note: % is set by controls: 0 for no effect and ±100 for the full control effect; nearly all actives have a fitted effect of over 65% in size
#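 Smad-responsive CAGA-GFP expression was quantified in HEPG2 cells exposed to compounds and 500 pg/mL final TGF-beta for 18 h at 37 degrees C; unstimulated wells defined full inhibition.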
# 12-LOX inh: blocks human arachidonate 12S-lipoxygenase. P18054. purified 12hLO, xylenol orange hydroperoxide absorbance. Potency, µM (highest dose often 108 µM), for inactives: at the top dose activity change, negative = inhibition, most hits filed as inhibitors. hit rate 1.1% among 580,000. AID 1671190; note: % is set by controls: 0 for no effect and ±100 for the full control effect
# Target sequence (P18054 whole entry, looked up): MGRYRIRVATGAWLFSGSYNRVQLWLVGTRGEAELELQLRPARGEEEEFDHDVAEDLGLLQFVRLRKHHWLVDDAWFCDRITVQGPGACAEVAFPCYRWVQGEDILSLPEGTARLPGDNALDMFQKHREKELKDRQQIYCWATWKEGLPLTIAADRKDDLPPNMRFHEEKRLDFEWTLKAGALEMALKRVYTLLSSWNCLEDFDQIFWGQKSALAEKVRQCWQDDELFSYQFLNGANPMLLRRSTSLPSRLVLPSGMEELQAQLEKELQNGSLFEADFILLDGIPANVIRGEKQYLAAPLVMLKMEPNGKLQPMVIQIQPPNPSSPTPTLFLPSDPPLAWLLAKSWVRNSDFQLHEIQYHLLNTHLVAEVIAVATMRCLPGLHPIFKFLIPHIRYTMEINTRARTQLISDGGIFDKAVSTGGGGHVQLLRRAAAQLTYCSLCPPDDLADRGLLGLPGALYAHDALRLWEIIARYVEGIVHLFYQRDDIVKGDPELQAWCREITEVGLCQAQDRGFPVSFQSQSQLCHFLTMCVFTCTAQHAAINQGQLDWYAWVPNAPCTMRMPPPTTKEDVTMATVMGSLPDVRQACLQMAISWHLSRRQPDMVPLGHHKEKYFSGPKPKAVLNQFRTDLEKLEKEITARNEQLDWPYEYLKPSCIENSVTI
#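 Hydroperoxide product was detected by ferrous iron/xylenol orange as the 573 to 405 nm absorbance ratio. Arachidonic acid at 40 uM (final) was turned over for 30 min at room temperature by 150 nM human 12hLO, pH 7.0 Hepes buffer, after 15 min compound preincubation.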
# ATXN viability: viability counter-screen for ATXN expression inhibitors. S2 cells (HEK-293 line with an ATXN2-luciferase reporter) viability, CellTiter-Fluor protease fluorescence, 24 h. Potency, µM (highest dose often 56.7 µM), usual class: cytotoxic. hit rate 0.49% among 400,000. AID 651635; note: nearly all actives have a fitted effect of over 40% in size
# * marks the source's active call; other numbers are inactive results; i = inactive; ? = inconclusive; · = no result shown; ! = a repeat was not active; [ ] = remark or other dose. Calls come from the whole dose curve; as a rule, active = well fitted curve in the direction sought with a large enough effect; inconclusive = small, poorly fitted or top-dose-only effect, or another doubt; inactive = no such curve, though single readings can be large; an effect the other way counts as inactive or inconclusive. Potency is the fitted concentration of half-maximal effect.
SMILES,ATXN2 expr inh,HepG2 viability,TGFb inhibitor,12-LOX inh,ATXN viability
Cc1ccc(Cn2ccnc2SCC(=O)Nc2nc3ccccc3s2)cc1,·,-33.0%,11.2µM*,-5.8%,·
COc1ccc(CNC(=O)C2CCCN(S(=O)(=O)N(C)c3ccc(F)cc3)C2)cc1OC (configuration not stated),·,-27.3%,?,3.9%,·
FC(F)(F)c1ccc(Cl)c(N/N=C/c2cccc(OCc3ccccc3)c2)c1,·,·,·,7.08µM*,·
Cc1ccc(-n2cc(CNCCCn3cccn3)c(-c3cccc(C)c3)n2)cc1,31.6µM*,-98.9%,?,-21.9%,·
O=C(/C=C/c1ccc(-c2ccccc2[N+](=O)[O-])o1)c1ccccc1,4.9%,-11.3%,?,-9.0%,i
COC(=O)C(/C(C)=N/C(NC(C)=O)(C(F)(F)F)C(F)(F)F)C(NC(C)=O)(C(F)(F)F)C(F)(F)F (configuration not stated),·,·,·,0.8%,·
O=C1NC[C@H](CC2CCCCC2)N(CCc2cc(C(F)(F)F)cc(C(F)(F)F)c2)C1=O,·,·,·,-5.8%,·
CCn1c(C)cc(C(=O)CN2C(=O)c3ccccc3S2(=O)=O)c1C,?,7.2%,11.1%,-2.8%,i
O=C(CSc1ccc2nnc(-c3cccc(F)c3)n2n1)NCC1CCCO1 (configuration not stated),13.6%,7.3%,-4.9%,3.55µM*,i
CC(C)Cn1c(-c2ccco2)n[nH]c1=S,6.3%,1.0%,-16.5%,10µM*,i
CCN1CCN(S(=O)(=O)c2ccc(S(=O)(=O)N(CC)Cc3ccccc3)cc2)CC1,-0.8%,-17.2%,-5.8%,1.41µM*,i
O=C(Nc1ccc(SC(F)F)cc1)c1cc(-c2ccccc2)nc2ccccc12,·,·,·,39.8µM*,·
COc1ccc(C(=O)N[C@@H]2CCC[C@@H]2C(=O)N2CCN(c3cc(C)ccc3C)CC2)cc1,·,·,·,33.9%,·
CCC(C)(C)n1nnnc1C(c1cccs1)N1CCc2ccccc21 (configuration not stated),?,-30.6%,12.6µM*,-10.1%,i
Cc1cnc(-c2ccccc2)n1C1CCCN(C(=O)C(C)C)C1 (configuration not stated),·,·,·,43.1%,·
COc1ccc(-c2csc(N(CCCN(C)C)C(=O)c3cccs3)n2)cc1,-30.7%,10µM*,-23.3%,-12.9%,?
CN(C)CCNC(=O)c1cc(-c2ccccc2F)cc2c1OCCN2Cc1cccnc1,·,·,·,3.7%[176 µM],·
COc1ccccc1/C=C1\SC(=S)N(NS(=O)(=O)c2ccc(C)cc2)C1=O,7.3%,-17.5%,-12.6%,35.5µM*,i
S=C(NC1CCSc2ccccc21)NC1CC2CCC1C2 (configuration not stated),·,·,·,-20.0%,·
COc1ccc(/C=C(\C#N)C(=O)Nc2ccccn2)cc1,3.3%,4.4%,7.0%,0.0%,i
c1ccc2sc(SCC34CC5CC(CC(C5)C3)C4)nc2c1,·,·,·,-1.5%,·
COc1ccc(C(=O)N/N=C/c2cc(Br)ccc2O)cc1OC,1.41µM*,-18.8%,-7.8%,?,i
CC#C[C@]1(O)CC[C@H]2[C@@H]3CCC4=CC(=O)CCC4=C3[C@@H](c3ccc(N(C)C)cc3)C[C@@]21C,15.3µM*!,-23.1%,0.1%,?,i
Cc1cc(OCC(=O)Nc2ccc(NC(=O)C3CC3)cc2C(F)(F)F)ccc1Cl,·,·,·,14.7%,·
CN(C)CCNC(=O)c1cccc2nc3cccc(F)c3nc12,8.91µM*,-77.8%,?,-24.1%,?
SMILES,ATXN2 expr inh,HepG2 viability,TGFb inhibitor,12-LOX inh,ATXN viability
CCc1ccc(C(c2ccccc2)c2c(C)[nH]c3ccccc23)s1 (configuration not stated),?,-96.0%,?,-11.9%,·
COc1cc2c(cc1OC)C(c1cc(Br)ccc1F)N(C(=O)CCl)CC2 (configuration not stated),·,-106.3%,?,15.8µM*,?
OCCNCc1cc(Br)ccc1OCc1ccc(Cl)cc1Cl,?,15.8µM*,?,-20.3%,?
CC(=O)N(CCCNC(=O)c1nn(C)c(=O)c2ccccc12)C(C)C,·,·,·,-13.5%,·
N/C(=C/C(=O)c1ccccc1O)C(F)(F)F,6.1%,11.2%,0.0%,·,i
Cc1cc(Nc2ccc(Cl)cc2)nc(NCc2ccccc2)n1,?,11.2µM*,?,?,?
COCCN1C2=C(C(=O)CC(C)(C)C2)C(c2cccc(O)c2)C2=C1CC(C)(C)CC2=O,·,·,·,-7.9%,·
CC(=O)O[C@H]1C[C@@H]2CC[C@@]1(C)C2(C)C,·,·,·,-0.9%[176 µM],·
C=CCN=c1scc(-c2ccc(F)cc2)n1/N=C/c1ccccn1,6.3%,-39.9%,?,-11.4%,i
